The source of these data is PubChem BioAssay (Tox21).

Values joined by “and” are separate entries in the source; they are usually repeats but may differ in a detail not shown here. Equal entries are not always repeated. Records with an inconclusive call do not appear. A call without a number means that no potency is given here. A structure can be active in one record and inactive in another. Active and inactive are the calls of the source. Unless noted, calls follow the shape of the full dose curve.

The nature of one test: qHTS assay for small molecule agonists of the antioxidant response element (ARE) signaling pathway (AID 743202; active = well fitted activation curve with a large enough effect in the signal ratio in the repeat runs, not every such curve was filed as active; the % refers to the signal ratio; also: potency is read from the fitted curve at half-maximal effect). Conditions: HepG2 ARE-bla reporter, beta-lactamase FRET, 16 h; series mostly up to 73.3 µM; activation: at the top concentration. In short, it runs like this: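 Agonist mode reporter screen: HepG2 cells with ARE-controlled beta-lactamase are incubated with test compounds for 16 h at 37 C, and beta-lactamase activity is measured as fluorescence of cleaved B/G FRET substrate.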
As for `CCCCNC(=O)NS(=O)(=O)c1ccc(N)cc1`, the “activation” value is -0.238% (inactive).

Take `CCCCCCCCCCCCCCCCCC(=O)OCC(O)CO` (stereo not given): the Potency entry is “inactive”.

In the case of `COCC(C)N` (stereo not given), the Potency entry was “inactive”.

With `CCCCCCCCCCCCCC(=O)OC(C)C`, the Potency result was “inactive”.

Consider `N[C@@H](Cc1c[nH]c2ccccc12)C(=O)O`, for which the “activation” value was 10.9% (inactive).

In the case of `CCCCC/C(C=O)=C\c1ccccc1`, the “activation” value was -0.791% (inactive).

Consider `C=CCOC(=O)CC(C)C`, for which the Potency entry is “inactive”.

As to `CC(=O)c1ccc(S(=O)(=O)NC(=O)NC2CCCCC2)cc1`, the Potency result is “inactive”.

On to `COC(=O)c1ccc(O)cc1`, for which the “activation” value was 2.04% (inactive).

As to `Oc1cccc(O)c1`, the Potency entry was “inactive”.

Regarding `COc1ccccc1O`, the Potency entry is “inactive”.

`CC(C)CC(C)CC(O)CC(C)C` (stereo not given): the Potency result is “inactive”.

With `NC(=O)N1c2ccccc2C=Cc2ccccc21`, the Potency result was “inactive”.

Take `O=C1CCCCCN1`: the Potency entry is “inactive”.

For `O=c1c(-c2ccc(O)cc2)coc2cc(O)cc(O)c12`, the Potency is 6.74 µM (active) and 10.6 µM (active).

On to `O=C(O)Cc1cccc2ccccc12`, for which the Potency entry is “inactive”.

On to `COc1cc(O)c(C(=O)c2ccccc2)cc1S(=O)(=O)O`, for which the Potency entry was “inactive”.

With `CCCCOCCOCCOC(C)=O`, the Potency result was “inactive”.

Regarding `Cn1cnc2c1c(=O)[nH]c(=O)n2C`, the “activation” value is 0.27% (inactive).

Take `COCCOCCOC`: the Potency result was “inactive”.

Take `CCOC(=O)C(C)(C)Oc1ccc(Cl)cc1`: the Potency entry was “inactive”.

As for `CC(O)COc1ccccc1` (stereo not given), the Potency result was “inactive”.

For the compound `Cc1cccc(C)c1O`, the Potency entry was “inactive”.

On to `COC(=O)c1ccc(C=O)cc1`, for which the Potency entry was “inactive”.

Take `Cc1ccc(O)c(-n2nc3ccccc3n2)c1`: the Potency is 60.6 µM (active).

For `Cc1cccc2ccccc12`, the Potency result is “inactive”.

Take `CC(=O)CCC(C)C`: the Potency is 61.1 µM (active).

Turning to `O=[N+]([O-])c1ccc(O)cc1`, the Potency entry was “inactive”.

As for `CCCCCCCCOc1ccc(C(=O)c2ccccc2)c(O)c1`, the Potency result was “inactive and 48.6 µM (active)”.

Regarding `Cc1c(N(C)CS(=O)(=O)O)c(=O)n(-c2ccccc2)n1C`, the Potency result is “inactive”.

The next test is described as follows: qHTS assay for small molecule agonists of the antioxidant response element (ARE) signaling pathway - cell viability counter screen (AID 743203). Also: nearly all actives have a fitted effect of over 55% in size. Also: potency is read from the fitted curve at half-maximal effect. To be noted: ARE-bla HepG2 viability, CellTiter-Glo luminescence, 16 h; series mostly up to 73.3 µM; viability change, negative = cytotoxic: at the top concentration. In short, it runs like this: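 Seeded at 2,000 cells/well, ARE-bla HepG2 cells were incubated 5 hrs before compound addition. After 16 hrs of treatment at 37C with 5% CO2, CellTiter-Glo reagent was added and luminescence read 30 min later.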
`CCCCNC(=O)NS(=O)(=O)c1ccc(N)cc1`: the Potency entry is “inactive”.

Turning to `CCCCCCCCCCCCCCCCCC(=O)OCC(O)CO` (stereo not given), the Potency entry is “inactive”.

In the case of `COCC(C)N` (stereo not given), the “viability change, negative = cytotoxic” value was -1.33% (inactive).

On to `CCCCCCCCCCCCCC(=O)OC(C)C`, for which the Potency result is “inactive”.

With `N[C@@H](Cc1c[nH]c2ccccc12)C(=O)O`, the Potency entry was “inactive”.

Take `CCCCC/C(C=O)=C\c1ccccc1`: the Potency entry is “inactive”.

As to `C=CCOC(=O)CC(C)C`, the Potency entry is “inactive”.

With `CC(=O)c1ccc(S(=O)(=O)NC(=O)NC2CCCCC2)cc1`, the Potency entry was “inactive”.

As for `COC(=O)c1ccc(O)cc1`, the Potency entry is “inactive”.

Take `Oc1cccc(O)c1`: the Potency entry is “inactive”.

Take `COc1ccccc1O`: the Potency entry was “inactive and 24.5 µM (active)”.

With `CC(C)CC(C)CC(O)CC(C)C` (stereo not given), the Potency entry was “inactive”.

As for `NC(=O)N1c2ccccc2C=Cc2ccccc21`, the Potency entry is “inactive”.

In the case of `O=C1CCCCCN1`, the Potency entry was “inactive”.

`O=c1c(-c2ccc(O)cc2)coc2cc(O)cc(O)c12`: the Potency entry is “inactive”.

With `O=C(O)Cc1cccc2ccccc12`, the Potency entry was “inactive”.

As to `COc1cc(O)c(C(=O)c2ccccc2)cc1S(=O)(=O)O`, the Potency entry is “inactive”.

For `CCCCOCCOCCOC(C)=O`, the Potency entry is “inactive”.

`Cn1cnc2c1c(=O)[nH]c(=O)n2C`: the “viability change, negative = cytotoxic” value is -4.7% [at 34.3 µM] (inactive).

Turning to `COCCOCCOC`, the Potency result is “inactive”.

For the compound `CCOC(=O)C(C)(C)Oc1ccc(Cl)cc1`, the Potency entry was “inactive”.

With `CC(O)COc1ccccc1` (stereo not given), the Potency result was “inactive”.

Regarding `Cc1cccc(C)c1O`, the Potency result was “inactive”.

For the compound `COC(=O)c1ccc(C=O)cc1`, the Potency result is “inactive”.

For `Cc1ccc(O)c(-n2nc3ccccc3n2)c1`, the Potency entry is “inactive”.

Take `Cc1cccc2ccccc12`: the Potency result was “inactive”.

In the case of `CC(=O)CCC(C)C`, the Potency entry is “inactive”.

As for `O=[N+]([O-])c1ccc(O)cc1`, the Potency entry was “inactive”.

For `CCCCCCCCOc1ccc(C(=O)c2ccccc2)c(O)c1`, the Potency entry is “inactive”.

On to `Cc1c(N(C)CS(=O)(=O)O)c(=O)n(-c2ccccc2)n1C`, for which the Potency entry was “inactive”.

A short description of another test: qHTS assay for small molecule activators of the heat shock response signaling pathway - cell viability counter screen (AID 743209; active = well fitted cell-killing curve with a large enough effect in the repeat runs; also: nearly all actives have a fitted effect of over 50% in size). Conditions: HSE-bla HeLa viability, CellTiter-Glo luminescence, 5 h; series mostly up to 62.6 µM; activity change, negative = cytotoxicity: at the top concentration. The procedure, abridged: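 First, HSE-bla HeLa cells were seeded at 1500 cells/well and kept overnight at 37 C. Next, compounds were pinned in and incubated 5 h. After the FRET substrate step, CellTiter-Glo was added and luminescence read 30 min later.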
In general terms: qHTS replaces the single test concentration by a dilution series.
Turning to `CCCCNC(=O)NS(=O)(=O)c1ccc(N)cc1`, the compound was called inactive.

As to `CCCCCCCCCCCCCCCCCC(=O)OCC(O)CO` (stereo not given), the compound was classed as inactive.

As for `COCC(C)N` (stereo not given), the compound was classed as inactive.

On to `CCCCCCCCCCCCCC(=O)OC(C)C`, for which the compound was classed as inactive.

Consider `N[C@@H](Cc1c[nH]c2ccccc12)C(=O)O`, for which the compound was called inactive.

Regarding `CCCCC/C(C=O)=C\c1ccccc1`, the call was inactive.

As to `C=CCOC(=O)CC(C)C`, the compound was classed as inactive.

Take `CC(=O)c1ccc(S(=O)(=O)NC(=O)NC2CCCCC2)cc1`: the compound was called inactive.

As for `COC(=O)c1ccc(O)cc1`, the compound was called inactive.

As to `Oc1cccc(O)c1`, the compound was called inactive.

`COc1ccccc1O`: the compound was called inactive.

In the case of `CC(C)CC(C)CC(O)CC(C)C` (stereo not given), the result was inactive.

With `NC(=O)N1c2ccccc2C=Cc2ccccc21`, the compound was called inactive.

For `O=C1CCCCCN1`, the result was inactive.

Consider `O=c1c(-c2ccc(O)cc2)coc2cc(O)cc(O)c12`, for which the result was inactive.

With `O=C(O)Cc1cccc2ccccc12`, the result was inactive.

Turning to `COc1cc(O)c(C(=O)c2ccccc2)cc1S(=O)(=O)O`, the compound was called inactive.

For the compound `CCCCOCCOCCOC(C)=O`, the “activity change, negative = cytotoxicity” value was -4.04% (inactive).

With `Cn1cnc2c1c(=O)[nH]c(=O)n2C`, the “activity change, negative = cytotoxicity” value was 6.27% [at 29.1 µM] (inactive).

For `COCCOCCOC`, the compound was called inactive.

Take `CCOC(=O)C(C)(C)Oc1ccc(Cl)cc1`: the compound was called inactive.

On to `CC(O)COc1ccccc1` (stereo not given), for which the result was inactive.

Regarding `Cc1cccc(C)c1O`, the compound was called inactive.

For `COC(=O)c1ccc(C=O)cc1`, the compound was classed as inactive.

Take `Cc1ccc(O)c(-n2nc3ccccc3n2)c1`: the call was inactive.

Turning to `Cc1cccc2ccccc12`, the call was inactive.

For the compound `CC(=O)CCC(C)C`, the “activity change, negative = cytotoxicity” value is 2.24% (inactive).

Turning to `O=[N+]([O-])c1ccc(O)cc1`, the result was inactive.

Turning to `CCCCCCCCOc1ccc(C(=O)c2ccccc2)c(O)c1`, the compound was called inactive.

`Cc1c(N(C)CS(=O)(=O)O)c(=O)n(-c2ccccc2)n1C`: the compound was called inactive.
